The campaign covered roughly 68,000 compounds. About 2,700 (4%) showed an effect of 50% or more. For the sample, strong results were picked, then their nearest neighbours and some compounds at random.
Each compound was assayed on Plasmodium berghei (assay: Screen against P. berghei liver stage (PbLuc), transformed with Luciferase, at 2uM). Details: tested at 2 uM.
Format: functional, HepG2

Going from CCC(C)(CC(=O)OC)NC(=O)c1ccc(C(C)=O)cc1 (stereo not drawn) to COC(=O)CNC(=O)CSCc1nc(O)c2cc(C)sc2n1, the INHIBITION falls from 27.85% to -2.99%.

Compared with COc1cccc(-c2cc(C(=O)NCCCn3cnnc3)[nH]n2)c1, COc1cccc(S(=O)(=O)Cc2cc(C)on2)c1 is higher in INHIBITION: -48.78% for the first, 57.59% for the second.

First: CCNc1ncc(C(=O)NCc2ccc(F)c(C(F)(F)F)c2)cn1
Second: CCNc1ncc(C(=O)NCc2cccc(OC(F)(F)F)c2)cn1
The INHIBITION of the first is lower: -18.6% for the first, -15.83% for the second.

First: CCNc1ncc(C(=O)NCc2ccc3nsnc3c2)cn1
Second: CN(C)c1ccc(CNCc2cnc(N3CCOCC3)nc2)cn1
The INHIBITION of the first is higher: 86.69% for the first, -160.54% for the second.

Compared with Cc1nn(C)c(C)c1NC(=O)CN1CCc2c(nc(C(C)C)n2C)C1, Cc1nc(C(C)Nc2nc3c(s2)c(C)nn3C)n[nH]1 (stereo not drawn) is higher in INHIBITION: -31.89% for the first, 5.48% for the second.

Compared with CC(C)(C(=O)N1CCC(CS(N)(=O)=O)CC1)c1ccccc1F, CC(C)(C(=O)N1CCC(C(N)=O)C1)c1ccccc1F (stereo not drawn) is higher in INHIBITION: 30.06% for the first, 60.9% for the second.

Going from CC(C)(C(=O)NCC(=O)N1CCCC1)c1ccccc1F to O=C(CCC(=O)N1CCOCC1)NCc1cccnc1-n1cccn1, the INHIBITION falls from 5.47% to -15.37%.

Going from CCOc1ccc(Oc2cc(CN)ccn2)cc1 to COc1ccc(S(=O)(=O)Cc2cc(C)on2)cc1, the INHIBITION rises from 16.95% to 21.24%.

First: Cc1cn2c(n1)CCC(NC(=O)COCCOc1ccccc1)C2 (stereo not drawn)
Second: CC(C)NCC1(COc2ccccc2)C[C@@H](O)[C@@H](O)C1 (stereo partly drawn)
The INHIBITION of the first is lower: 1.49% for the first, 71.58% for the second.

First: Cc1nn(C)c2ncnc(N3CCCC(OCc4ccccn4)C3)c12 (stereo not drawn)
Second: Cc1nn(C)c2ncnc(N3CCCC(OCc4cccnc4)C3)c12 (stereo not drawn)
The INHIBITION of the first is lower: 10.23% for the first, 70.81% for the second.

Compared with Cc1cc2c(N3CCCC(OCc4cccnc4)C3)ncnc2s1 (stereo not drawn), CC(NCc1cccnc1)c1cc2c(cc1Br)OCCO2 (stereo not drawn) is higher in INHIBITION: 3.62% for the first, 52.83% for the second.

First: c1cc(CN2CCc3ncc(CN4CCCCC4)n3CC2)cs1
Second: Cc1ccc(CN2CCN(C(=O)c3ccc(Br)o3)CC2)cc1
The INHIBITION of the first is lower: 33.47% for the first, 45.77% for the second.

Compared with COCCN1CCC2(CC1)CC(N1CCOCC1)c1cc(C)ccc12 (stereo not drawn), N#Cc1cccc(N2CCCC3(CN(C(=O)NC4CC4)CCO3)C2)c1 (stereo not drawn) is higher in INHIBITION: -6.8% for the first, 6.36% for the second.

Going from CC(=O)N1CCCC1c1nccnc1Nc1ncccn1 (stereo not drawn) to CCCn1nc(C(=O)N2CCCC2c2noc(C)n2)ccc1=O (stereo not drawn), the INHIBITION falls from 13.33% to -17.18%.

First: CCc1noc(CS(=O)(=O)c2cccc(OC)c2)n1
Second: CC(C)Cc1nc(CS(=O)(=O)c2ccccc2)no1
The INHIBITION of the first is higher: 38.33% for the first, -5.66% for the second.

Compared with Cc1cc(CN(C)CCN(C)c2ccccc2)no1, Cc1cc(CS(=O)(=O)c2ccccc2)no1 is higher in INHIBITION: 7.62% for the first, 58.69% for the second.

First: CC(NCc1ccccn1)c1cc2c(cc1Br)OCCO2 (stereo not drawn)
Second: CC(NCc1ccncc1)c1cc2c(cc1Br)OCCO2 (stereo not drawn)
The INHIBITION of the first is lower: 8.93% for the first, 42.7% for the second.

Compared with CC(C)Oc1ncnc2c1CCN(Cc1ccco1)CC2, CC(C)Cn1cncc1Cn1cccc(C(F)(F)F)c1=O is lower in INHIBITION: 27.44% for the first, 1.22% for the second.

Compared with CCN(CC)CC1CN(Cc2ccc(C)s2)Cc2nccn2C1 (stereo not drawn), CCOCCN1C[C@H](C(=O)Nc2cccnc2)[C@@H]2CCO[C@@H]2C1 is higher in INHIBITION: -0.18% for the first, 8.18% for the second.

Going from CCn1cncc1Cn1cccc(C(F)(F)F)c1=O to CCn1cnnc1Cn1cccc(C(F)(F)F)c1=O, the INHIBITION rises from 10.1% to 62.01%.

Compared with CS(=O)(=O)N1C[C@H](C(=O)Nc2cccnc2)[C@@H]2CCO[C@@H]2C1, O=C(Nc1cccnc1)[C@H]1CN(C2CCCC2)C[C@H]2OCC[C@@H]12 is lower in INHIBITION: 51.27% for the first, -42.87% for the second.

Going from Cc1nn(C)cc1C1=NS(=O)(=O)N(C)C(C(=O)Nc2ccc(Br)cc2)=C1 to CC(NC(=O)NCc1cccs1)c1ccc2c(c1)CCC(=O)N2 (stereo not drawn), the INHIBITION falls from 22.84% to 16.84%.

First: O=C(c1ccoc1)N(Cc1ccncc1)C1CC1
Second: O[C@@H]1CC(CNCC2CC2)(COc2cccnc2)C[C@@H]1O (stereo partly drawn)
The INHIBITION of the first is lower: -37.38% for the first, 39.62% for the second.

First: CCc1nnc(SCc2nonc2C)n1C1CC1
Second: CC(C)C(C(=O)N1CCC(Nc2cccnn2)CC1)n1cncn1 (stereo not drawn)
The INHIBITION of the first is higher: -11.87% for the first, -12.48% for the second.

Compared with CC(NC(=O)NCCS(C)(=O)=O)c1ccc2c(c1)CCC(=O)N2 (stereo not drawn), CC(NC(=O)NCCCN(C)C)c1ccc2c(c1)CCC(=O)N2 (stereo not drawn) is lower in INHIBITION: 60.13% for the first, 2.08% for the second.

First: CC(C)(CN)NS(=O)(=O)c1cccc(F)c1F
Second: O=C(CCC(=O)N1CCC(c2noc3cc(F)ccc23)CC1)NC1CC1
The INHIBITION of the first is lower: -6.69% for the first, 11.87% for the second.

For O[C@@H]1CC(CNCC2CCCC2)(COc2cccnc2)C[C@@H]1O (stereo partly drawn), the INHIBITION was 42.64%.
